Here are results for 33 compounds from PubChem BioAssay (NCATS).

“And” between values parts separate entries of the source, which are not always exact repeats. Identical values can stand only once. Inconclusive results are not listed. A call without a number means that no potency is given here. The source made the active and inactive calls. The call rests on the fitted dose curve.
Potency means the concentration at half of the fitted maximal effect.

Nucleoprotein (Lymphocytic choriomeningitis virus (strain Armstrong)), sequence (P09992 whole entry, looked up): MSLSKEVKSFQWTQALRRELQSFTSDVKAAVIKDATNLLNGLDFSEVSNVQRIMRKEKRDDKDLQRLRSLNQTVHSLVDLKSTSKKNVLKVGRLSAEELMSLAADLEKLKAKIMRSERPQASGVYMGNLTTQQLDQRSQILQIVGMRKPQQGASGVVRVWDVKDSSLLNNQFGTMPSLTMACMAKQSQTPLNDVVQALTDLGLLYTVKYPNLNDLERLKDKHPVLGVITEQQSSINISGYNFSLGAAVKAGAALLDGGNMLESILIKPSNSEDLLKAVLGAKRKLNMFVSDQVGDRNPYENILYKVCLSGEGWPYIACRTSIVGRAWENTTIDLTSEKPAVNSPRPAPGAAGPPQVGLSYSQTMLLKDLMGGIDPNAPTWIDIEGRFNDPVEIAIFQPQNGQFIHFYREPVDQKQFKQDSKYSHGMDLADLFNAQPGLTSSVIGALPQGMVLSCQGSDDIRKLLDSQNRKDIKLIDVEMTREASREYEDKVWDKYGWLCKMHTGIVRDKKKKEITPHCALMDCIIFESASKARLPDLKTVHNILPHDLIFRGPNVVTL

One assay addresses Nucleoprotein (Lymphocytic choriomeningitis virus (strain Armstrong)) (UniProt P09992). In words: qHTS for Inhibitors of the Functional Ribonucleoprotein Complex (vRNP) of Lymphocytic Choriomeningitis Arenaviruses (LCMV): LCMV Primary Screen - GLuc reporter signal (AID 1347086). Further: nearly all actives have a fitted effect of over 70% in size. The note with it: LCMV minigenome vRNP cell assay, Gaussia luciferase reporter; series mostly up to 57.5 µM.
As for `COc1ccc(C(=O)/C=C/c2ccc(OC)cc2OC)c(O)c1`, the Potency result is “inactive”.

With `CC(=O)O[C@H]1[C@H]2O[C@]23[C@@H]2CC[C@]4(O)C[C@@H](O)CC[C@]4(C)C2CC[C@]3(C)[C@H]1c1ccc(=O)oc1` (stereo partly drawn), the Potency is 0.316 µM (active).

With `COc1ccc(CCOC2OC(CO)C(OC(=O)/C=C/c3ccc(O)c(OC)c3)C(O[C@H]3O[C@@H](C)[C@H](O)[C@@H](O)[C@H]3O)C2O)cc1O` (stereo partly drawn), the Potency entry was “inactive”.

As for `O=C(CC(O)CCc1ccccc1)c1ccc(O)cc1` (stereo not drawn), the Potency entry was “inactive”.

As for `Nc1ccc(N=Nc2ccc(-c3ccc(N=Nc4c(S(=O)(=O)O)cc5cc(S(=O)(=O)O)c(N=Nc6ccccc6)c(O)c5c4N)cc3)cc2)c(N)c1`, the Potency result is “inactive”.

For the compound `CC(C)(C)c1nc2c3cc[nH]c(=O)c3c3cc(F)ccc3c2[nH]1`, the Potency entry was “inactive”.

Take `NS(=O)(=O)c1ccc(NC2=CC(=O)c3ccccc3C2=O)cc1`: the Potency was 12.2 µM (active).

As to `Cc1ccc(O)c(N=Nc2ccccc2)n1`, the Potency entry is “inactive”.

As to `Cc1cccc(O)c1C`, the Potency result was “inactive”.

Regarding `COC1CC2C=C(C)C=CC=CC(=O)NC(c3ccccc3)CC=CCCC(O)CC(=O)C2=C1O` (stereo not drawn), the Potency result is “inactive”.

On to `O=S(=O)(NCCNCC=Cc1ccc(Br)cc1)c1cccc2cnccc12`, for which the Potency entry is “inactive”.

For the compound `COC(=O)C12OCC34C(CC5C(C)=C(O)C(=O)CC5(C)C3C(O)C1O)OC(=O)C(OC(=O)C=C(C)C)C24` (stereo not drawn), the Potency entry is “inactive”.

`C[C@@]12C=Cc3occc3[C@H]1CC[C@@]13C[C@@H](CC[C@H]12)[C@@](O)(CO)C3`: the Potency result is “inactive”.

Take `CCN(CC)CCOc1ccc(C(=C(Cl)c2ccccc2)c2ccccc2)cc1`: the Potency result was “inactive”.

`NC(=O)c1nnn(Cc2cc(Cl)c(C(=O)c3ccc(Cl)cc3)c(Cl)c2)c1N`: the Potency entry was “inactive”.

In the case of `COc1ccc(-c2cc(=O)c3c(O)cc(O[C@@H]4O[C@H](CO[C@@H]5O[C@@H](C)[C@H](O)[C@@H](O)[C@@H]5O)[C@@H](O)[C@H](O)[C@@H]4O)cc3o2)cc1O`, the Potency is 10.9 µM (active).

With `COc1c(O)c(=O)n2c3ccccc3c3ccnc1c32`, the Potency result was “inactive”.

`CCCC(=O)OCCC(C)C`: the Potency result is “inactive”.

`O=C1Cc2c([nH]c3ccc(Br)cc23)-c2ccccc2N1`: the Potency entry is “inactive”.

`CCCCCCCCc1ccc(CCC(N)(CO)CO)cc1`: the Potency entry is “inactive”.

Take `CCCCCC(=O)N[C@@H](c1ccccc1)[C@@H](O)C(=O)O[C@H]1C[C@@]2(O)[C@@H](OC(=O)c3ccccc3)C3[C@](C)(C(=O)[C@H](OC(C)=O)C(=C1C)C2(C)C)[C@@H](O)C[C@H]1OC[C@@]31OC(C)=O` (stereo partly drawn): the Potency result was “inactive”.

`CO[C@@H]1[C@@H](OC2OC(C)C(OC3CC(C)(O)C(OC(=O)CC(C)C)C(C)O3)C(N(C)C)C2O)[C@@H](CC=O)C[C@@H](C)C(=O)/C=C\C2O[C@H]2C[C@@H](C)OC(=O)C[C@H]1OC(C)=O` (stereo partly drawn): the Potency result was “inactive”.

Take `CC(=O)OC[C@@H]1O[C@@H](n2ccc(=O)[nH]c2=O)[C@H](OC(C)=O)[C@H]1OC(C)=O`: the Potency is 7.69 µM (active).

With `N#Cc1cc([N+](=O)[O-])c2sc(C(N)=O)[n+]([O-])c2c1`, the Potency entry is “inactive”.

For the compound `CCOc1cc2c(c(F)c1OCC)C(=N)N(CC(=O)c1cc(N3CCOCC3)c(OC)c(C(C)(C)C)c1)C2`, the Potency is 9.68 µM (active).

Consider `CC1(C)CC(=O)c2c(C(F)(F)F)nn(-c3ccc(C(N)=O)c(NC4CCC(OC(=O)CN)CC4)c3)c2C1` (stereo not drawn), for which the Potency was 0.611 µM (active).

System in another assay: not listed separately
In words: Cytotoxicity counterscreen for inhibitors of SARS-CoV-2 cell entry (AID 1645845). Further: nearly all actives have a fitted effect of over 50% in size. The note with it: cell viability (SARS-CoV-2 entry assay cells); series mostly up to 57.1 µM. A digest of the protocol: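 48 h compound treatment (after 1 h preincubation), HEK293-ACE2 cells, 37 C/5% CO2; ATP luminescence endpoint; normalized to cell wells and media blanks.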
On the technique in general: Counterscreens check selectivity or assay interference.
As to `CC(C)(C)c1nc2c3cc[nH]c(=O)c3c3cc(F)ccc3c2[nH]1`, the Potency result was “inactive”.

As to `NS(=O)(=O)c1ccc(NC2=CC(=O)c3ccccc3C2=O)cc1`, the Potency result was “inactive”.

In the case of `C[C@@]1(c2cc(-c3cncnc3)c(F)cc2F)CCSC(N)=N1`, the Potency result was “inactive”.

Consider `CCC[C@H](N[C@@H](C)C(=O)N1[C@@H]2CCCC[C@H]2C[C@H]1C(=O)O)C(=O)OCC`, for which the Potency result is “inactive”.

As to `CC1(C)CNc2cc(NC(=O)c3cccnc3NCc3ccncc3)ccc21`, the Potency entry was “inactive”.

As for `C=CC(=O)N1CCC[C@@H](n2nc(-c3ccc(Oc4ccccc4)cc3)c3c(N)ncnc32)C1`, the Potency entry was “inactive”.

As for `CN(C)c1ccc2cc(C(=O)N[C@@H](CCCN=C(N)CCl)C(=O)NCc3ccccc3)ccc2c1`, the Potency result was “inactive”.

Turning to `O=C1NC(=O)/C(=C/c2ccc3nccnc3c2)S1`, the Potency result is “inactive”.

Consider `CCCCCCCCc1ccc(CCC(N)(CO)CO)cc1`, for which the Potency is 7.08 µM (active) and 25.1 µM (active).

System in the next assay: not listed separately
Nature of the assay: Primary qHTS to identify inhibitors of SARS-CoV-2 cell entry (AID 1645846). Further: nearly all actives have a fitted effect of over 45% in size. The following applies: SARS-CoV-2 pseudovirus cell entry assay, luminescence; activity change, negative = inhibition: at 57.1 µM (top of the series) unless noted; series mostly up to 57.1 µM. A digest of the protocol: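 Using luciferase-reporting pseudoviruses carrying Wuhan-Hu-1 spike, the screen tracks entry into stably ACE2-expressing cells over 48 hr. Activity is expressed relative to spike particles versus particles lacking any fusion protein.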
(qHTS replaces the single test concentration by a dilution series.)
As to `COc1cc2c(NC3CCN(C(C)C)CC3)nc(C3CCCCC3)nc2cc1OCCCN1CCCC1`, the Potency was 8.91 µM (active).

As for `NS(=O)(=O)c1ccc(NC2=CC(=O)c3ccccc3C2=O)cc1`, the Potency entry is “inactive”.

`C[C@@]1(c2cc(-c3cncnc3)c(F)cc2F)CCSC(N)=N1`: the activity change, negative = inhibition is -2.33%.

As to `CCC[C@H](N[C@@H](C)C(=O)N1[C@@H]2CCCC[C@H]2C[C@H]1C(=O)O)C(=O)OCC`, the activity change, negative = inhibition was found to be 1.44%.

Turning to `CC1(C)CNc2cc(NC(=O)c3cccnc3NCc3ccncc3)ccc21`, the Potency entry was “inactive”.

With `C=CC(=O)N1CCC[C@@H](n2nc(-c3ccc(Oc4ccccc4)cc3)c3c(N)ncnc32)C1`, the Potency result was “inactive”.

Regarding `CN(C)c1ccc2cc(C(=O)N[C@@H](CCCN=C(N)CCl)C(=O)NCc3ccccc3)ccc2c1`, the activity change, negative = inhibition was -26.4%.

Consider `O=C1NC(=O)/C(=C/c2ccc3nccnc3c2)S1`, for which the Potency entry is “inactive”.

Regarding `CCCCCCCCc1ccc(CCC(N)(CO)CO)cc1`, the Potency was 8.91 µM (active).

For the compound `CO[C@@H]1[C@@H](OC2OC(C)C(OC3CC(C)(O)C(OC(=O)CC(C)C)C(C)O3)C(N(C)C)C2O)[C@@H](CC=O)C[C@@H](C)C(=O)/C=C\C2O[C@H]2C[C@@H](C)OC(=O)C[C@H]1OC(C)=O` (stereo partly drawn), the Potency is 28.2 µM (active).

For the compound `CC(=O)OC[C@@H]1O[C@@H](n2ccc(=O)[nH]c2=O)[C@H](OC(C)=O)[C@H]1OC(C)=O`, the activity change, negative = inhibition was -39.7%.

Regarding `CCOc1cc2c(c(F)c1OCC)C(=N)N(CC(=O)c1cc(N3CCOCC3)c(OC)c(C(C)(C)C)c1)C2`, the Potency was 35.5 µM (active).

Take `CC1(C)CC(=O)c2c(C(F)(F)F)nn(-c3ccc(C(N)=O)c(NC4CCC(OC(=O)CN)CC4)c3)c2C1` (stereo not drawn): the activity change, negative = inhibition is -89%.
